These results are taken from PubChem BioAssay (NCATS).

“And” between values parts separate entries of the source, which are not always exact repeats. Equal entries are not always repeated. Records with an inconclusive call do not appear. The source made the active and inactive calls. Unless noted, the rule behind the calls is not given here.

The nature of assay [1]: qHTS profiling for inhibitors of Plasmodium falciparum (3D7) proliferation (AID 743322).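 Note: infected erythrocytes exposed to compound for 72 h before lysis; 100% = DMSO vehicle wells and 0% = 0.29 µM artemisinin.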 The following applies: P. falciparum 3D7 proliferation; at 28.7 µM (top of the series). The procedure, abridged: (§1)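 Erythrocytes infected with P. falciparum (0.3% parasitemia, 2.5% hematocrit) incubated with compounds 72 h at 37 C, 5% CO2. Lysis with saponin/Triton buffer containing SYBR Green I, overnight at room temperature in the dark; DNA fluorescence (485/535 nm) normalised to 0.29 uM artemisinin and DMSO.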

A short description of assay [2]: qHTS profiling for inhibitors of Plasmodium falciparum (DD2) proliferation (AID 743323). As to conditions: lower = more inhibition; at 28.7 µM (top of the series). In outline: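 1536-well qHTS; infected RBCs 0.3% parasitemia/2.5% Hct final; cpd 72 h 37 C 5% CO2; lysis buffer + SYBR Green I, o/n RT dark; FI 485/535; norm. to 0.29 uM artemisinin and DMSO, plate-stack corrected.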

Assay [3] in a line: qHTS profiling for inhibitors of Plasmodium falciparum (HB3) proliferation (AID 743324; active = well fitted curve in the direction sought with a large enough effect; an effect the other way counts as inactive or inconclusive;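 note: 100% = DMSO vehicle wells and 0% = artemisinin-treated control wells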). As to conditions: Plasmodium falciparum HB3 blood-stage proliferation; at 28.7 µM (top of the series). In outline:
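P. falciparum HB3 grown in erythrocytes (0.3% parasitemia, 2.5% hematocrit final) with compound for 72 h at 37 C, 5% CO2. Parasite DNA detected by SYBR Green after saponin/triton lysis overnight; normalized to 0.29 uM artemisinin and DMSO.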

Assay [4] in a line: qHTS profiling of the MIPE4 collection as inhibitors of Plasmodium falciparum (3D7) proliferation (AID 743344).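 Note: scaled between DMSO vehicle wells and 0.29 µM artemisinin as full inhibition.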 The following applies: P. falciparum 3D7 in erythrocytes, SYBR Green DNA fluorescence, 72 h; at 28.5 µM (top of the series) unless noted. In outline:
as §1

Assay [5] is described as follows: qHTS profiling of the MIPE4 collection as inhibitors of Plasmodium falciparum (DD2) proliferation (AID 743345). The following applies: P. falciparum Dd2 in erythrocytes, SYBR Green DNA, 72 h; at 28.5 µM (top of the series) unless noted. In outline: as §1
Assay [6] in a line: qHTS profiling of the MIPE4 collection as inhibitors of Plasmodium falciparum (DD2) proliferation (Rep 2) (AID 743346). The following applies: P. falciparum Dd2 in erythrocytes, SYBR Green DNA, 72 h; at 28.5 µM (top of the series) unless noted. The procedure, abridged:
as §1

The nature of assay [7]: qHTS profiling of the MIPE4 collection as inhibitors of Plasmodium falciparum (HB3) proliferation (AID 743347).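 Note: plate controls were DMSO vehicle wells for no effect and artemisinin wells for full effect.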 The following applies: P. falciparum HB3 in erythrocytes, SYBR Green DNA, 72 h; at 28.5 µM (top of the series) unless noted. The procedure, abridged:
as §1

Assay [8] is described as follows: High-throughput drug toxicity screening in the BPDCN cell line Gen2.2 (AID 1224824).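 Note: cells exposed to compounds for 48 h before reading.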 The following applies: Gen2.2 BPDCN cells; at 45.8 µM (top of the series) unless noted. The procedure, abridged:
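Gen2.2 cells (500/well) in phenol red-free RPMI with 10% FBS were exposed to compounds for 48 h at 37 °C, 5% CO2. Viability was read by CellTiter-Glo luminescence and normalized to DMSO (100%) and 9.2 uM bortezomib (0%).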

Assay [9] can be described thus: High-throughput drug toxicity screening in the BPDCN cell line Cal-1 (AID 1224825). The following applies: Cal-1 BPDCN cell viability, qHTS; at 45.8 µM (top of the series) unless noted. In outline:
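Exponentially growing Cal-1 cells, 500 per well in phenol red-free RPMI with 10% FBS, were exposed to compounds for 48 h at 37 °C, 5% CO2. Viability was read by CellTiter-Glo luminescence and normalised to DMSO (100%) and 9.2 uM bortezomib (0%).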

Assay [10] can be described thus: qHTS assay for measurement of the activity of small molecule inhibitors on Zika virus induced Caspase-3 activity in human astrocytoma cells (AID 1224859; active = well fitted curve in the direction sought with a large enough effect; an effect the other way counts as inactive or inconclusive;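 note: plate controls were ZIKV-infected untreated cells for no effect and uninfected cells for full effect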). In outline: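 Caspase activation in ZIKV-infected SNB-19 cells (2 FFU/cell, 6 h) measured by Caspase-Glo 3/7 luminescence after 30 min RT; compound pre-incubated 1 h; normalised to uninfected and infected controls.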

The nature of assay [11]: qHTS Screen of the MIPE 4.0 Collection Against Ewings Sarcoma (RDES) (AID 1259252; active = well fitted curve in the direction sought with a large enough effect; an effect the other way counts as inactive or inconclusive; note: potency is the fitted concentration of half-maximal effect; nearly all actives have a fitted effect of over 35% in size). The procedure, abridged:
(§2)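 Here, cells in 5% FBS RPMI were exposed for two days (48 h) to compound dilutions added four hours after plating. ATP-based CellTiter-Glo luminescence measured viability, normalized to vehicle and no-cell blanks.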

Assay [12] is described as follows: qHTS Screen of the MIPE 4.0 Collection Against Ewings Sarcoma (TC71) (AID 1259253; active = well fitted curve in the direction sought with a large enough effect; an effect the other way counts as inactive or inconclusive; note: nearly all actives have a fitted effect of over 40% in size; note: potency is the fitted concentration of half-maximal effect). The procedure, abridged: as §2
A short description of assay [13]: qHTS Screen of the MIPE 4.0 Collection Against Ewings Sarcoma (EW8) (AID 1259255; active = well fitted curve in the direction sought with a large enough effect; an effect the other way counts as inactive or inconclusive; note: nearly all actives have a fitted effect of over 35% in size; note: potency is the fitted concentration of half-maximal effect;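 for viability: 100% = DMSO-treated cells and 0% = medium-only wells without cells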). The procedure, abridged:
as §2

The nature of assay [14]: qHTS Screen of the MIPE 4.0 Collection Against Ewings Sarcoma (TC32) (AID 1259256; active = well fitted curve in the direction sought with a large enough effect; an effect the other way counts as inactive or inconclusive; note: nearly all actives have a fitted effect of over 45% in size; note: potency is the fitted concentration of half-maximal effect). The procedure, abridged:
as §2

A short description of assay [15]: Identifying Small Molecule Inhibitors of Pancreatic Cancer Stem Cells (SN12C, Spheroid) (AID 1259360; active = well fitted curve in the direction sought with a large enough effect; an effect the other way counts as inactive or inconclusive; note: potency is the fitted concentration of half-maximal effect). The following applies: Potency: SN12C spheroid viability. The procedure, abridged:
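Pre-formed 14-day tumor spheroids or adherent cells dosed and incubated 48 h, 37C, 5% CO2. Viability assessed by CellTiter-Glo.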

Consider `CO[C@H]1C=CC=C(C)C(=O)NC2=CC(=O)C(NCCN(C)C)=C(C[C@@H](C)C[C@H](OC)[C@@H](O)[C@@H](C)C=C(C)[C@@H]1OC(N)=O)C2=O`, for which the remaining parasite growth % (stronger effect = lower value) in assay [1] is -0.553%. For the same molecule, the activity, percent of control in [2] was -0.115%. Besides, in assay [3], the remaining proliferation (% of control), lower = more inhibition is -2.33%. Also, the parasite growth, % of DMSO control in assay [4] is 5.12%. In [5], this molecule displayed a parasite growth remaining, % of DMSO control (lower = more inhibition) of 6.82%. Also, the parasite growth, % of control (lower = inhibition) in assay [6] turned out to be 6.75%. In assay [7], the growth, % of control was found to be 6.65%. In addition, the cell viability, % of control (lower = more cytotoxic) in assay [8] was determined as 4.49%. Moreover, in assay [9], the viability (% of control) is 3.52%. Also, the Potency result in assay [10] was “inactive”. Also, the Potency in assay [11] is 235 nM (active); in [12], 235 nM (active); in assay [13], 235 nM (active); in [14], 46.9 nM (active); in [15] it was 5.9 nM (active).
Consider `CN(C)C1CCN(C(=O)c2ccc(NC(=O)Nc3nc(N4CCOCC4)nc(N4CCOCC4)n3)cc2)CC1`, for which the remaining parasite growth % (stronger effect = lower value) in [1] amounted to 0.246%. For the same molecule, in [2], the activity, percent of control was found to be 2%. In addition, the remaining proliferation (% of control), lower = more inhibition in [3] worked out at 2.09%. In assay [4], this molecule registered a parasite growth, % of DMSO control of 5.78%. For the same molecule, in [5], the parasite growth remaining, % of DMSO control (lower = more inhibition) was determined as 7.83%. For the same molecule, in assay [6], the parasite growth, % of control (lower = inhibition) was 9.5%. Also, the growth, % of control in assay [7] was found to be 4.82%. Also, the cell viability, % of control (lower = more cytotoxic) in assay [8] was determined as 6.71%. Further, the viability (% of control) in assay [9] turned out to be 12.5%. Also, the Potency result in [10] was “inactive”. Also, the Potency in assay [12] was 74.3 nM (active).
Regarding `O=c1ccn([C@@H]2O[C@H](CO)[C@H](O)[C@H]2O)c(=O)[nH]1`, in [4], the parasite growth, % of DMSO control worked out at 92.2%. Besides, the parasite growth remaining, % of DMSO control (lower = more inhibition) in assay [5] amounted to 90.5%. For the same molecule, the parasite growth, % of control (lower = inhibition) in assay [6] stood at 99.5%. Further, in assay [8], the cell viability, % of control (lower = more cytotoxic) came out at 90%. Moreover, in assay [9], the viability (% of control) was 112%. In addition, the Potency entry in assay [10], in assay [13] and in assay [14] was “inactive” in each case.
Consider `COc1ccc(C2Sc3ccccc3N(CCN(C)C)C(=O)C2OC(C)=O)cc1` (stereo not given), for which the parasite growth, % of DMSO control in assay [4] is 68.8% and 96.6%. The parasite growth remaining, % of DMSO control (lower = more inhibition) in assay [5] was 81% and 97.9%. Besides, in [6], the parasite growth, % of control (lower = inhibition) is 33.4% and 89.9%. For the same molecule, the growth, % of control in assay [7] is 60.2% and 101%. In addition, the cell viability, % of control (lower = more cytotoxic) in [8] was 150%. For the same molecule, in [9], the viability (% of control) came to 90%. Besides, the Potency result in [10], in assay [12], in assay [13] and in assay [14] was “inactive” throughout. In addition, in [11], the Potency was 18700 nM (active).
`O=C(Nc1c(Cl)cncc1Cl)c1ccc(OC(F)F)c(OCC2CC2)c1` returned a parasite growth, % of DMSO control in assay [4] of 109%. This molecule also yielded a parasite growth remaining, % of DMSO control (lower = more inhibition) in assay [5] of 100%. For the same molecule, the parasite growth, % of control (lower = inhibition) in assay [6] stood at 67.9%. In assay [7], this molecule yielded a growth, % of control of 100%. For the same molecule, the cell viability, % of control (lower = more cytotoxic) in assay [8] was 134%. Moreover, the viability (% of control) in [9] is 105%. Also, the Potency entry in [10] and in assay [13] was “inactive” throughout.
Turning to `COc1cc2c(cc1OC)CN(CCc1ccc(NC(=O)c3cc(OC)c(OC)cc3NC(=O)c3cnc4ccccc4c3)cc1)CC2`, in assay [4], the parasite growth, % of DMSO control worked out at 39.1%. The molecule also registered a parasite growth remaining, % of DMSO control (lower = more inhibition) in [5] of 83.6%. The same molecule came in with a growth, % of control in assay [7] of 93.6%. Moreover, the cell viability, % of control (lower = more cytotoxic) in assay [8] is 115%. Further, the viability (% of control) in [9] is 93.8%. In assay [10], the Potency entry was “inactive”. In addition, in [14], the Potency was 5900 nM (active).
In assay [4], `COC(=O)C1=CO[C@@H](O)[C@@H]2C(CO)=CC[C@@H]12` registered a parasite growth, % of DMSO control of 83%. The same molecule showed a parasite growth remaining, % of DMSO control (lower = more inhibition) in assay [5] of 85.9%. In assay [6], the parasite growth, % of control (lower = inhibition) turned out to be 98.4%. In [7], this molecule gave a growth, % of control of 91%. The cell viability, % of control (lower = more cytotoxic) in assay [8] was determined as 17.3%. Besides, the viability (% of control) in [9] worked out at 16.7%. Besides, the Potency result in assay [10] and in assay [13] was “inactive” each time.
The molecule `c1cc(-c2sc(-c3ccncc3)c(-c3ccncc3)c2-c2ccncc2)ccn1` gave a parasite growth, % of DMSO control in assay [4] of 8.84%. In [5], this molecule registered a parasite growth remaining, % of DMSO control (lower = more inhibition) of 81.7%. The parasite growth, % of control (lower = inhibition) in [6] was 19.1%. Further, the growth, % of control in assay [7] amounted to 3.72%. Moreover, the cell viability, % of control (lower = more cytotoxic) in assay [8] is 64.5%. For the same molecule, the viability (% of control) in assay [9] turned out to be 79.1%. In addition, the Potency result in assay [10] was “inactive”.
On to `Cc1ccc(F)c(NC(=O)Nc2ccc(-c3cccc4[nH]nc(N)c34)cc2)c1`, for which the remaining parasite growth % (stronger effect = lower value) in assay [1] came to 81.3%. Also, in assay [2], the activity, percent of control turned out to be 67.8%. Also, the remaining proliferation (% of control), lower = more inhibition in assay [3] amounted to 23.1%. Further, the parasite growth, % of DMSO control in assay [4] amounted to 6.52%. This molecule came in with a parasite growth remaining, % of DMSO control (lower = more inhibition) in assay [5] of 37.7%. Also, the parasite growth, % of control (lower = inhibition) in assay [6] is 13.4%. Moreover, in assay [7], the growth, % of control came out at 9.71%. Also, the cell viability, % of control (lower = more cytotoxic) in assay [8] was 5.38%. For the same molecule, in [9], the viability (% of control) came out at 1.55%. Besides, in assay [10], the Potency entry is “inactive”.
